TDP1 cell noCPT – qHTS for Inhibitors of human tyrosyl-DNA phosphodiesterase 1 (TDP1): qHTS in cells in absence of CPT; Potency, µM (series often up to 46.2 µM), inactives show top-dose activity change, negative = growth inhibition, actives largely listed as inhibitors; DT40 Tdp1-/- hTDP1 cells, no CPT, ATP luminescence, 48 h; 15% of 420,000 active; further: potency means the concentration at half of the fitted maximal effect; nearly all actives have a fitted effect of over 55% in size
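A cellular qHTS used chicken DT40 cells lacking endogenous Tdp1 but carrying stably transfected human TDP1. Compounds were applied without camptothecin, and cell growth kinetics were judged by ATP-dependent luminescence after ≥48 hr.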
ELG1 repair inh – ELG1-dependent DNA repair inhibition; HEK293T ELG1-luciferase reporter, luminescence, 16 h; DNA damage induced by 5-fluorouridine; Potency, µM (doses to about 46.1 µM), for the others: at the top dose activity change, negative = inhibition, most hits filed as inhibitors; 2.3% of 330,000 active; AID 504467; further: potency means the concentration at half of the fitted maximal effect; nearly all actives have a fitted effect of over 55% in size
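DMSO vehicle served as the neutral condition. Each well held 2,000 cells given 5-fluorouridine plus compound; after 16 hr at 37 °C/5% CO2, ONE-Glo was added and luciferase measured 30 min later.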
TDP1 cell CPT – growth inhibition of DT40 Tdp1-/-;hTDP1 cells with camptothecin (screen for TDP1 inhibitors); chicken DT40 Tdp1-/-;hTDP1 cells + 20 nM CPT, ATP luminescence, 48 h; Potency, µM (titrated, usually from 46.2 µM), inactives show at the highest dose activity change, negative = growth inhibition, hits mostly inhibitors; 12% of 420,000 active; AID 686979; further: potency means the concentration at half of the fitted maximal effect; nearly all actives have a fitted effect of over 55% in size
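Chicken DT40 Tdp1-/- cells stably complemented with human TDP1 were seeded at 400 cells/well in medium containing 20 nM camptothecin, exposed to pin-transferred compounds, and grown at 37 °C for at least 48 hr. Viability was read as ATP luminescence.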
HT1080-NT tox – kills 2HG-producing HT-1080-NT fibrosarcoma cells; HT-1080-NT fibrosarcoma viability, CellTiter-Glo ATP luminescence, 48 h; Potency, µM (doses to about 46.1 µM), inactives show at the highest dose activity, negative = less viability, hits mostly cytotoxic; 1.6% of 360,000 active; AID 686970;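 further: NT is the 2HG producing partner of a matched IDH1 knockdown line; potency means the concentration at half of the fitted maximal effect; 0% = DMSO-treated cells and -100% = media-only wells without cells; nearly all actives have a fitted effect of over 55% in size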
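750 cells/well, RPMI + 5% FBS; 2 h settle, compound pin-transfer, 48 h at 37 degrees C. CellTiter-Glo 10 min RT, luminescence. Normalized to DMSO and media-only wells.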
IL-1B inflam inh – inflammasome signaling inhibition, IL-1 beta readout; THP-1 LPS/ATP IL-1B secretion, AlphaLISA, 16 h; stronger effect = lower value; 4.7% of 360,000 active; activity change, % at 57.5 µM; AID 743279; in the data active means activity change below about -50%; inconclusive means mostly about -30% to -49%
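THP-1 cells pretreated 1 hr with compounds (up to 57.5 uM final), then stimulated with LPS (250 ng/mL final) plus ATP (1.25 mM final); secreted IL-1B measured by AlphaLISA after 16 hr, decreased signal indicating inhibition.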
HT1080 IDH1KD tx – HT-1080 IDH1 knockdown cell toxicity (counter line). Potency, µM (highest dose often 46.1 µM), without a hit: at the highest dose activity, negative = toxicity, usual class: cytotoxic. 2% of 360,000 active. AID 686971. HT-1080 IDH1 knockdown viability, ATP luminescence, 48 h;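 further: potency means the concentration at half of the fitted maximal effect; 0% = DMSO wells and -100% = cell-free medium wells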
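After a 2 h attachment period, IDH1KD HT-1080 cells took pin-transferred compound for 48 h at 37 °C; ATP-based luminescence after 10 min room-temperature reagent incubation reported viability.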
* marks the source's active call; other numbers are inactive results; ? = inconclusive; · = no result shown; [ ] = dose if it differs, or a comment. An excerpt weighted towards active compounds, which were near 19% of everything screened. Unless noted, the call rests on the fitted dose curve; in most records, active means well fitted curve in the direction sought with a large enough effect; inconclusive means small, poorly fitted or top-dose-only effect, or another doubt; inactive means no such curve, though single readings can be large; an effect the other way counts as inactive or inconclusive. Unless noted, on the % scale 0 is the no-effect control and ±100 the full control effect.

SMILES	TDP1 cell noCPT	ELG1 repair inh	TDP1 cell CPT	HT1080-NT tox	IL-1B inflam inh	HT1080 IDH1KD tx
COc1ccc(Nc2nnc(-c3ccc(C(N)=O)cc3)c3ccccc23)cc1	?	?	?	-4%	?	-2%
CCC(=O)c1cn(CC(=O)Nc2ccccc2F)c2ccccc12	-16%	-2%	-1%	1%	6	-4%
O=C(Cn1c2ccccc2c(=O)c2cc([N+](=O)[O-])ccc21)Nc1ccccc1Cl	13µM*	30%	?	0%	8	6%
Cc1ccc(-c2nc3nc4ccccc4nc3n2Cc2ccco2)cc1	?	?	-18%	5%	9	12%
Cc1ccc(NC(=O)C(=O)NCCc2sc(-c3ccc(Cl)cc3)nc2C)cc1C	0%	·	-22%	·	·	·
CC(=O)N[C@@H](CC(=O)O)C(=O)N[C@@H](CCC(=O)O)C(=O)O	-6%	·	11%	·	·	·
Cc1cc(N2CCN(Cc3cn(C)nc3-c3ccccc3F)CC2)cc(C)n1	5.8µM*	7%	5.8µM*	?	?	?
CN1CCC(=O)N([C@H](CSc2ccccc2)Cc2ccccc2)CC1	?	16%	?	0%	-4	-7%
Nc1nc(NC(=O)c2ccc(F)cc2)ns1	3%	?	-3%	2%	-73*	-10%
Cc1ccc(C)c(NC(=O)c2ccc3c(c2)N(Cc2ccc(F)cc2)C(=O)CS3=O)c1 (stereo unspecified)	-27%	?	-25%	7%	-4	3%
COC(=O)N1CCC2(CCN(Cc3cc(C(F)(F)F)cc(C(F)(F)F)c3)CC2)CC1	15µM*	·	?	·	·	·
CCOC(=O)c1ccc(NC(=O)Nc2nc3ccccc3s2)cc1	?	·	?	-2%	-10	2%
CN1C2C=C3C(C#N)=C(N)C(C#N)(C#N)[C@@H](c4ccc(Cl)cc4)[C@@H]3C1CC2 (stereo partly specified)	?	1%	?	-3%	-6	-7%[9.24 µM]
O=C(CCCn1c(=O)c2sccc2n(Cc2c(F)cccc2Cl)c1=O)NCc1ccccc1	16µM*	·	?	·	·	·
O=C(C1=C[C@@H](c2ccc(C(F)(F)F)cc2)C[C@@H](OCCCCO)O1)N1CCCCCCC1	?	·	23µM*	1%	-19	9%
COc1ccc(Nc2ncnc3c2cnn3-c2cc(Cl)ccc2C)cc1OC	?	·	21µM*	·	·	·
COC(=O)C(C(=O)OC)c1ccccc1NC(=O)OCc1ccccc1	?	·	?	-28%	7	?
O=C(CCNS(=O)(=O)c1ccccc1)NCCCSc1ccccc1	18µM*	11%	7.3µM*	-2%	13	5%
Cc1cccc(OCC(=O)Nc2ccccc2N2CCCCC2)c1	?	-15%	12µM*	5%	7	4%
CC(=O)C1=C(O)CC(c2ccccc2)CC1=NCCc1ccccc1 (stereo unspecified)	?	-20%	?	2%	?	2%
CC1CN(C(=O)CCC(=O)NCc2ccccn2)c2ccccc2O1 (stereo unspecified)	4%	20%	13%	0%	-6	8%
COc1ccc(/C(C)=N\Nc2nc(-c3ccc(Cl)cc3)cc(C(F)(F)F)n2)cc1OC	?	8.2µM*	?	0%	15	0%
Cc1c(C(=O)NCC2CC2)sc2ncnc(NCCN3CCCCC3)c12	-20%	·	-3%	·	·	·
